PubChem BioAssay (Tox21)
Where “and” joins values, the source holds several entries; their conditions need not be identical. Equal values may be shown once. Calls of active or inactive are those of the source. Calls follow the shape of the full dose curve.

Molecular target: Thyrotropin-releasing hormone receptor (Homo sapiens) (UniProt P34981)
Assay: qHTS assay to identify small molecule agonists of the thyrotropin-releasing hormone receptor (TRHR) signaling pathway (AID 1346891);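 also: HEK293 cells expressing TRHR with calcium dye readout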
Conditions: TRHR-HEK293 calcium fluorescence, agonist mode; series mostly up to 57.6 µM
From the text: National Center for Advancing Translational Sciences [NCATS] NIH Chemical Genomics Center [NCGC] U.S. Environmental Protection Agency [EPA] National Institutes of Environmental Health Sciences [NIEHS] National Toxicology Program [NTP] Assay overview: Thyrotropin-releasing hormone (TRH) receptor (TRHR) is a G-protein-coupled receptor which binds the tripeptide thyrotropin releasing hormone. TRHR is found in the brain and, when bound by TRH, acts (through phospholipase C) to increase intracellular inositol trisphosphate. It plays a crucial role in the anterior pituitary where it controls the synthesis and secretion of thyroid stimulating hormone and prolactin. The TRHR-Hek293 assay is a cell-based assay, and it has the potential to screen G protein-coupled receptors. A compound/drug can either activate (agonist) or suppress (antagonist) GPCRs that can be monitored by levels of intracellular calcium. Using this assay, the Tox21 10K compound library was screened to identify potential TRHR agonists.
Assay Protocol Summary: The TRHR-Hek293 cells were dispensed at 1500cells/4uL/well in 1536-well black-clear bottom plates using a Multidrop dispenser. After the assay plates were incubated at a 37 C/5% CO2 incubator for 18 hours, 4 uL of Dye-Loading Solution was added to each well. The plates were incubated at 37 C for 2 hours. For agonist mode, 23 nL of compounds dissolved in DMSO, positive controls or DMSO only was transferred to the assay plate by a pin tool. The fluorescence intensity in the plates was measured using FDSS 7000EX kinetic plate reader for 3 min at 1 sec intervals. Each test compound was measured at 15 concentrations and in triplicates.
% is scaled to controls: 0 for no effect and ±100 for the full control effect.

Thyrotropin-releasing hormone receptor (Homo sapiens), sequence (P34981 whole entry, looked up): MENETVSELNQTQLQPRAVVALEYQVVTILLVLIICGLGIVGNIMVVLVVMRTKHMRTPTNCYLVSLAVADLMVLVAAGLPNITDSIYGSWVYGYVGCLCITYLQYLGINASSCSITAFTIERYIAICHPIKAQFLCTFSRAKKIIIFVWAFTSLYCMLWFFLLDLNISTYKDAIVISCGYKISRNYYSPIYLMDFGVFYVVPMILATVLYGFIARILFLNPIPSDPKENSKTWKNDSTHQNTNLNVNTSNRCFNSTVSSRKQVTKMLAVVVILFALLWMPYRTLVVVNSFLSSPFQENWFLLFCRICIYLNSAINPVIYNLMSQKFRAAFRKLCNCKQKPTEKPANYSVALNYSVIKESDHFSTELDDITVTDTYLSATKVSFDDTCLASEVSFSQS

SMILES	outcome	activation
COc1ccc(Nc2ccccc2)c(C)c1	inactive	
CN(C)CCC(c1ccc(Cl)cc1)c1ccccn1 (stereo not given)	inactive	
O=S(=O)(O)c1ccc2ccccc2c1	inactive	
CCCCC(CC)COC(=O)CCCCC(=O)OCC(CC)CCCC (stereo not given)	inactive	
CCCCCCCC(=O)OC	inactive	
CC(C)(N)CO	inactive	
FC(F)(F)c1ccc(Cl)c(Cl)c1	inactive	
CC1CCC(C(C)C)C(O)C1 (stereo not given)	inactive	
O=[N+]([O-])c1ccc(/C=C/c2ccc([N+](=O)[O-])cc2S(=O)(=O)O)c(S(=O)(=O)O)c1	inactive	
Cc1cccnc1	inactive	
CCN(CC)CCCC(C)Nc1ccnc2cc(Cl)ccc12 (stereo not given)		0.225% [at 5.23 µM] (inactive) and -0.0196% [at 11.8 µM] (inactive)
Cc1ccc2oc(=O)ccc2c1	inactive	
COc1ccc(NC(C)=O)cc1N	inactive	
C=C(C)C(=O)Nc1ccc(Cl)c(Cl)c1	inactive	
CCN(CC)c1ccc(C(=O)c2ccccc2C(=O)O)c(O)c1	inactive	
COc1cc(Cc2cnc(N)nc2N)cc(OC)c1OC	inactive	
OCCOCCN1CCN(C2=Nc3ccccc3Sc3ccccc32)CC1	inactive	
O=C(O)c1ccccc1C(c1ccc(O)cc1)c1ccc(O)cc1	inactive	
Nc1ccccc1[N+](=O)[O-]	inactive	
c1ccc2c(c1)ccc1ccccc12	inactive	

SMILES	outcome	activation
O=c1[nH]c(=O)n([C@H]2C[C@H](O)[C@@H](CO)O2)cc1Br	inactive	
CC1CCC2CC1C2(C)C (stereo not given)	inactive	
Fc1ccc(Br)cc1	inactive	
O=C(Oc1ccccc1)c1ccccc1	inactive	
CC[C@H](C)C(=O)O[C@H]1C[C@@H](C)C=C2C=C[C@H](C)[C@H](CC[C@@H]3C[C@@H](O)CC(=O)O3)[C@H]21	inactive	
CCCCN(CCCC)CCCC	inactive	
C/C=C1/CC2C=CC1C2 (stereo not given)	inactive	
OCCOCCOCCO	inactive	
O=C(O)c1ccc(C(=O)O)cc1	inactive	
COS(C)(=O)=O	inactive	
CCC(O)OC(O)CC (stereo not given)	inactive	
CC1=CCC2CC1C2(C)C (stereo not given)	inactive	
CCCCCCCCCCCCS	inactive	
CC(=O)Nc1ccccc1	inactive	
C[Si](O[Si](C)(C)C)O[Si](C)(C)C	inactive	
CC(=O)c1ccccc1	inactive	
CC(=O)CC(=O)Nc1ccccc1C	inactive	
CCCCCC1=CCCC1=O	inactive	
c1c[nH]cn1	inactive	
CC1=CC(=O)NS(=O)(=O)O1	inactive	
